Screening results from PubChem.
ELG1 DNA repair: qHTS screen for small molecules that inhibit ELG1-dependent DNA repair in human embryonic kidney (HEK293T) cells expressing luciferase-tagged ELG1; HEK293T ELG1-luciferase reporter, luminescence, 16 h; DNA damage induced by 5-fluorouridine; Potency, µM (series often up to 46.1 µM), hits mostly inhibitors; 2.3% of 330,000 active; note: nearly all actives have a fitted effect of over 55% in size
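Luminescence from the luciferase reporter, measured 30 min after ONE-Glo reagent at room temperature, was the read-out. Beforehand, 2,000 cells per well were exposed for 16 hr at 37 °C to 5-fluorouridine together with compound or vehicle.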
TDP1 cell noCPT: qHTS for Inhibitors of human tyrosyl-DNA phosphodiesterase 1 (TDP1): qHTS in cells in absence of CPT; DT40 Tdp1-/- hTDP1 cells, no CPT, ATP luminescence, 48 h; Potency, µM (series often up to 46.2 µM), usual class: inhibitors; 15% of 420,000 active; note: nearly all actives have a fitted effect of over 55% in size
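Chicken DT40 Tdp1-/- cells complemented with human TDP1, screened without camptothecin (DMSO vehicle only), 400 cells/well. Compounds pin-transferred, cells incubated at 37 °C for at least 48 hr. Growth read as ATP-dependent luminescence (CellTiter-Glo, 30 min at RT).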
HT1080 IDH1KD tx: qHTS for induction of synthetic lethality in tumor cells producing 2HG: qHTS for the HT-1080-IDH1KD cell line; HT-1080 IDH1 knockdown viability, ATP luminescence, 48 h; Potency, µM (doses to about 46.1 µM), most hits filed as cytotoxic; 2% of 360,000 active
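Knockdown cells (IDH1KD HT-1080) received compounds 2 h after plating at 750 cells/well and were kept 48 h at 37 °C in 5% FBS RPMI. A CellTiter-Glo luminescence read gave % activity for curve fitting.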
IL1B secr inh: qHTS for Inhibitors of Inflammasome Signaling: IL-1-beta AlphaLISA Primary Screen | THP-1 LPS/ATP IL-1B secretion, AlphaLISA, 16 h; active compounds read low | activity change, % at 57.5 µM | 4.7% of 360,000 active | AID 743279, 2014; in the data active = activity change below about -50%; inconclusive = mostly about -30% to -49%
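Secreted IL-1B measured by AlphaLISA bead assay after 16 h compound exposure of THP-1 cells; compounds (final up to 57.5 uM) added 1 h before LPS (250 ng/mL) and ATP (1.25 mM) stimulation; lower signal means less secretion.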
HT1080NT lethal: qHTS for induction of synthetic lethality in tumor cells producing 2HG: qHTS for the HT-1080-NT fibrosarcoma cell line. HT-1080-NT fibrosarcoma viability, CellTiter-Glo ATP luminescence, 48 h. Potency, µM (series often up to 46.1 µM), hits mostly cytotoxic. 1.6% of 360,000 active. AID 686970, 2013;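 note: NT is the 2HG producing partner of a matched IDH1 knockdown line; nearly all actives have a fitted effect of over 55% in size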
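Fibrosarcoma NT cells, 750 per well in 5% FBS RPMI, were exposed to compound for 48 hours. Viability: CellTiter-Glo luminescence.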
DT40 TDP1 CPT: qHTS for Inhibitors of human tyrosyl-DNA phosphodiesterase 1 (TDP1): qHTS in cells in presence of CPT; chicken DT40 Tdp1-/-;hTDP1 cells + 20 nM CPT, ATP luminescence, 48 h; Potency, µM (doses to about 46.2 µM), actives largely listed as inhibitors; 12% of 420,000 active; AID 686979, 2013; note: nearly all actives have a fitted effect of over 55% in size
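Cell growth measured by CellTiter-Glo luminescence after a minimum 48 h, 37 C compound exposure with 20 nM CPT in Tdp1-knockout DT40 cells stably expressing hTDP1, seeded 400/well; qHTS titration format.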
Numbers stand for hits; . = inactive; ? = inconclusive; / = not tested or not shown; [ ] = dose if it differs, or a comment. In the library only some 19% were active in any assay of this set; here they are far more common. Unless noted, calls come from the whole dose curve; as a rule, active = well fitted curve in the direction sought with a large enough effect; inconclusive = small, poorly fitted or top-dose-only effect, or another doubt; inactive = no such curve, though single readings can be large; an effect the other way counts as inactive or inconclusive.

SMILES | ELG1 DNA repair | TDP1 cell noCPT | HT1080 IDH1KD tx | IL1B secr inh | HT1080NT lethal | DT40 TDP1 CPT
COc1ccc(CCNC(=O)C2CCN(S(=O)(=O)c3cccc4nsnc34)CC2)cc1OC | . | ? | . | . | . | .
O=C(Cn1nc2ccccc2n1)N/N=C/c1cc([N+](=O)[O-])ccc1O | 6.51µM | ? | ? | . | . | ?
N#CCCN(Cc1cccs1)C(=O)Nc1ccccc1 | . | . | . | . | . | .
COc1cccc(NC(=O)C2CCC(CNS(=O)(=O)c3csc(C(N)=O)c3)CC2)c1 (configuration not stated) | / | . | / | / | / | ?
Cc1ccc(C)c(N2CCN(C(=O)Cn3cnc4onc(-c5ccc(F)cc5)c4c3=O)CC2)c1 | / | ? | / | / | / | 23µM
COc1ccc(CNC(=O)c2cc(S(=O)(=O)N3CCCCC3)ccc2Cl)cc1OC | 6.5µM | 18µM | . | . | 9.2µM | ?
CCc1nc2ccc(C(=O)NC3CCN(Cc4ccccc4)CC3)cn2c1N(CC)Cc1cccc(Br)c1 | / | 12µM | 23µM | -102 | ? | 15µM
CCc1nc2c(OCc3ccccc3C)cccn2c1N(C)C(=O)c1ccco1 | / | ? | . | . | . | ?
Cc1cc(C)c(Cn2c(=O)n(CCC(=O)NCCc3ccccc3)c(=O)c3ccccc32)c(C)c1 | / | . | / | / | / | .
Cc1ccc(NC(=O)c2ccc(Cl)cc2[N+](=O)[O-])nc1 | . | 3.26µM | 4.61µM | . | 5.8µM | 3.26µM
c1ccc(-n2ncc3c(NC4CCCCCC4)ncnc32)cc1 | ? | ? | . | -53 | . | ?
O=[N+]([O-])c1ccc2nc(C3CCCCC3)[nH]c2c1 | ? | ? | . | . | . | ?
COCCNC(=O)CN1C(=O)c2cccnc2Oc2ccc(Cl)cc21 | / | . | / | / | / | .
Cc1ccc(C(c2nnnn2C2CCCCC2)N2CCN3CCCC3C2)cc1 (configuration not stated) | . | . | . | . | . | ?
NC(=S)N/N=C/c1cc([N+](=O)[O-])ccc1OCCOc1ccccc1 | . | . | . | . | . | .
OCCN1CCN(CC#CCn2c3ccccc3c3ccccc32)CC1 | ? | ? | ? | . | 21µM | ?
CCOC(=O)Cc1csc(NC(=O)c2ccc3ccccc3n2)n1 | . | 18µM | . | . | . | ?
COCCCNC(=O)c1oc2c(c1C)-c1nn(Cc3cccc(Cl)c3)cc1CC2 | / | 18µM | / | / | / | 21µM
CCC1(C)CC(C#N)(C#N)C(=O)NC1=O (configuration not stated) | / | . | . | . | . | .
Cc1csc2nc(CNS(=O)(=O)c3ccc4c(c3)CCCC4)cn12 | . | 9.2µM | . | . | . | ?
S=C(c1ccc(-c2ccc(Cl)cc2)o1)N1CCCCC1 | ? | ? | . | -52 | ? | ?
CCOc1cccc(C(=O)Nc2cccc(-c3nnc(-c4ccccc4)o3)c2)c1 | 9.2µM | 18µM | . | -73 | . | 15µM
Cc1cc(OCC(=O)Nc2nc3c(s2)CCCC3)cc(C)c1Cl | / | ? | / | / | / | .
Cc1ccc(-n2nc(C)c(C(=O)NCCCN3CCN(c4cccc(Cl)c4)CC3)c2-n2cccc2)cc1 | / | 5.8µM | / | / | / | 8.2µM
Cc1ccc(NC(=O)C[n+]2cc(-c3ccccc3)n3c2CCC3)c(C)c1 | . | ? | . | . | . | .
SMILES | ELG1 DNA repair | TDP1 cell noCPT | HT1080 IDH1KD tx | IL1B secr inh | HT1080NT lethal | DT40 TDP1 CPT
CSc1ccc(-c2ccc3c(c2)CC(CNC(=O)Cn2nc(C)nc2C)O3)cc1 (configuration not stated) | / | . | / | / | / | .
Cc1c(Cl)cccc1Nc1nc(N)nc(CN2CCc3ccccc3C2)n1 | . | . | . | ? | . | .
Cc1nc2nc(CNC(=O)c3cccc(F)c3)nn2c(C)c1CCC(=O)Nc1ccc(F)cc1 | / | . | / | / | / | .
Cc1ccc2c(=O)n3c(nc2c1)C(Cc1ccc(O)cc1)NC(=O)c1cc2ccccc2cc1-3 (configuration not stated) | / | 18µM | 6.5µM | . | 5.2µM | ?
Cc1cccc(NC(=O)c2cc3c([nH]c2=O)CC(c2ccccc2)CC3=O)c1 (configuration not stated) | / | . | / | / | / | .
CCN(C(=O)CSc1nnc(Cn2nnc3ccccc32)o1)c1nc(C)cs1 | ? | ? | . | . | . | ?
O=[N+]([O-])c1cc(S(=O)(=O)N2CCCC2)ccc1O | . | . | . | . | . | .
Cc1ccc(Cl)cc1NC(=O)C1CCC(CNS(=O)(=O)c2cccc3nsnc23)CC1 (configuration not stated) | / | ? | / | / | / | .
Cc1csc(NC(=O)c2sc3nc(-c4cccs4)ccc3c2N)n1 | ? | 25µM | ? | -72 | . | ?
CN(C)CCN1CCN(C2CN(CCc3ccccc3)S(=O)(=O)C2)CC1 (configuration not stated) | / | ? | . | . | . | .
CSc1ccc(CN(C)C(=O)c2cccc(S(=O)(=O)N3CCN(Cc4ccccc4)CC3)c2)cc1 | ? | 13µM | . | -72 | ? | 16µM
COc1ccccc1C(=O)Nc1nnc2n1CCS2 | / | . | / | / | / | .
O=[N+]([O-])c1ccc(Cl)c(C[n+]2cccc3ccccc32)c1 | . | 18.4µM | . | . | . | 20.6µM
Cn1c(-c2ccccc2)cnc1NCc1ccc(F)cc1 | . | ? | . | . | . | ?
COc1ccccc1NC(=O)CSc1nnc(C2CCCCC2)n1C | . | . | . | . | . | .
COc1ccc(CNC(=O)c2cnn(-c3ccc(C)cc3)c2-n2cccc2)cc1OC | / | 16µM | / | / | / | ?
